Laboratory results published in PubChem BioAssay AID1117319 (Southern Research Institute, 2015).
Values joined by “and” are separate entries in the source; they are usually repeats but may differ in a detail not shown here. Identical values can stand only once. The campaign covered roughly 260,000 compounds. About 1,500 (0.58%) were called active. About 5% were inconclusive and are not listed.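 Rule for the calls: active = inhibition above a set limit at one or more doses, reproduced on every date tested; inconclusive = results disagree between test dates, or hit never tested in dose response; inactive = the rest.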 The list is a sample of the results. Results with a measured potency or affinity are listed apart.

biological target: Virion infectivity factor (Human immunodeficiency virus type 1 group M subtype B (isolate BH10)) + Virion infectivity factor (Human immunodeficiency virus type 1 group M subtype B (isolate BRU/LAI)) + Virion infectivity factor (Human immunodeficiency virus type 1 group M subtype B (isolate PCV12)) + Virion infectivity factor (Human immunodeficiency virus type 1 group M subtype B (isolate HXB2)) + DNA dC->dU-editing enzyme APOBEC-3G (Homo sapiens) (UniProt P69720+P69721+P69722+P69723+Q9HC16); test: inhibitors of Vif binding to APOBEC3G peptide, primary screen, biochemical, TR-FRET, GST-Vif 1-94, biotin-A3G peptide, dose response retest (AID 1117319); settings: active compounds read high;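 note: Vif residues 1-94 fused to GST binding biotinylated APOBEC3G peptide 110-148; 0% = full assay without inhibitor and 100% = GST in place of GST-Vif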

inhibition, inactive:
CCc1ccc(OCc2nnc(SCc3ccc(C(=O)O)cc3)o2)cc1 -1.45%
O=C(O)c1ccc(CSc2nnc(COc3ccccc3)o2)cc1 -5.6%
CSCCC(NC(=O)c1ccccc1Cl)C(=O)N1CCN(c2ccccn2)CC1 (centres undefined) -6.33%
COc1ccc(-c2noc(CCC(=O)N3CCN(c4cccc(C(F)(F)F)c4)CC3)n2)cc1 22.9% and -0.11%
CC(C)N(Cc1ccccc1)C(=O)COC(=O)C1CCN(c2ccc(C(F)(F)F)cn2)CC1 -3.12%
O=C1C(=O)c2c(ccc3ccccc23)-c2ccccc21 -6.35%
Oc1ccc2ccccc2c1Br 0.97%
CCCCCCCCC#Cc1nc(C)ccc1OC -3.1%
CCOC(=O)N1C2=NC(C(=O)OC)=C(C(=O)OC)[C@@H]3Nc4ccccc4[C@]23C[C@H]1C(=O)OC 4.32%
C[C@H]1CN([C@@H](C)CO)C(=O)CCCn2nncc2CO[C@@H]1CN(C)C(=O)NC1CCCCC1 1.5%
O=C(O)c1ccccc1C(=O)Nc1ccc(-n2nccc2C(F)(F)F)cc1 -1.72%
O=C(CNc1ccc(F)cc1)N/N=C1\CCCc2ccccc21 -0.54%
COC(=O)CSc1nc(N)nc(C)c1Cl -8.89%
c1ccc2c3c(cc(N4CCOCC4)c2c1)OC1(N2CCOCC2)CCCCC1O3 (centres undefined) -2.4%
CC1=C(C(=O)N2CCOCC2)C(c2ccc(O)cc2)NC(=S)N1 (centres undefined) 17.4%
COc1cc(OC)cc(C(=O)N[C@H](C(=O)Nc2cc(C)cc(C)c2)C(C)C)c1 -1.59%
COc1ccc(OC)c2[nH]c(=O)c(CCNC(=O)C(=O)c3c(C)[nH]c4ccccc34)cc12 2.37%
CC[n+]1cccc(-c2nc3ccccc3s2)c1 5.45%
COC(=O)CSc1nnc(CNC(=O)c2cccc(C)c2)n1-c1ccccc1OC 6.5%
CCOC(=O)CSc1nnc(CNC(=O)Cc2ccccc2)n1-c1ccccc1OC -6.46%
Cc1ccc(CNC(=O)C2CC2c2ccccc2)cc1 (centres undefined) -6.49%
CN(CC(=O)Nc1c(Cl)cccc1Cl)C(=O)Cc1ccsc1 -2.32%
Cc1cc(NC(=O)C2CC(c3ccc(F)cc3)=NO2)no1 (centres undefined) 0.56%
CCc1cc2cccc(C)c2nc1SCC(=O)Nc1nonc1C 32.8%
COc1cc(S(=O)(=O)N(Cc2ccccn2)Cc2ccco2)ccc1-n1cnnn1 -2.53%
COc1ccccc1CN(Cc1ccco1)S(=O)(=O)c1ccc(-n2cnnn2)c(OC)c1 0.86%
CN[C@H]1C[C@H]2c3[nH]c4ccccc4c3CCN2C(=O)[C@H]1[C@H](C)O -5.11%
O=[N+]([O-])c1cc(F)c(N2CCCCC2)cc1N1CCOCC1 8.86%
N#Cc1cc(N2CCCCC2)c([N+](=O)[O-])cc1C#N -2.18%
CCN(c1ccccc1)S(=O)(=O)c1ccc(Oc2ccccc2)c(N)c1 2.08%
COc1ccc(C2=NOC(C(=O)NCc3cccs3)C2)cc1 (centres undefined) -3.82%
COc1cccc(C2=NOC(C(=O)NCc3cccs3)C2)c1 (centres undefined) -3.08%
COc1cc(-n2c(C)nc3ncn(-c4ccccc4)c3c2=O)cc(OC)c1OC 2.62%
CC(=O)Nc1ccc(OCC(O)Cn2cccn2)cc1 (centres undefined) -6.52%
CCCN(CC(=O)Nc1ccccc1C)C(=O)C1CCN(C(=O)Nc2ccccc2)CC1 -0.04%
O=C(Oc1ccccc1)c1cccc(N2C(=O)CCC2=O)c1 -0.79%
N#Cc1c(Nc2cccc(F)c2)sc2c(O)cc(=O)[nH]c12 -5.54%
O=C(CCc1ccc(S(=O)(=O)NCCc2ccccc2)cc1)NCc1ccc2c(c1)OCO2 -2.37%
CS(=O)(=O)N(CCc1ccccc1)CC(=O)Nc1ccc2c(c1)OCO2 13.8%
CS(=O)(=O)N(CC(=O)Nc1ccc2c(c1)OCCO2)Cc1ccccc1 24.5%
CCCNS(=O)(=O)c1ccc(CCC(=O)Nc2ccc3c(c2)OCO3)cc1 2.82%
CC1(C)Cc2c(sc3nc(SCC(=O)N4CCOCC4)nc(N)c23)CO1 3.98%
CSc1nc(C)cc(OCC(=O)n2nc(C)cc2C)n1 1.86%
CC(=O)Nc1sc2c(c1C(c1ccccc1)N1CCOCC1)CCCC2 (centres undefined) 5.78%
CCOC(=O)c1ccc(NC(=O)C(=O)NCc2ccncc2)cc1 27%
O=[N+]([O-])c1c(NCCO)cc(N2CCC3(CC2)OCCO3)c2nonc12 -8.02%
CC(=O)OCCNc1cc(N2CCN(C)CC2)c2noc3c2c1C(=O)c1ccccc1-3 3.2%
CCOC(=O)c1coc(C(=O)OCC)c1C(=O)OCC -10.9%
COc1ccc(-c2csc(NC3=NCCCCC3)n2)cc1 -3.94%
O=C1NC(=S)N/C1=C/c1cc([N+](=O)[O-])ccc1O 0.15%
O=C1NC(=S)N/C1=C\c1cccc([N+](=O)[O-])c1 0.47%
O=C(/C=C\Nc1ccc2c(c1)OCO2)c1ccccn1 -6.96%
O=C(/C=C\Nc1ccccn1)c1ccccc1 1.92%
O=C(NCc1cccnc1)c1cc2nc(-c3cccs3)cc(C(F)(F)Cl)n2n1 -9.65%
CCOc1ccc(NCc2nc3ccccc3n2CCOc2ccccc2)cc1 11.4%
Cn1c(CNc2ccccc2O)nc2ccccc21 17.5%
COc1ccc(NCc2nc3ccccc3n2CCOc2ccc(C)cc2)cc1 8.44%
CCCn1c(CNc2ccc(Br)cc2)nc2ccccc21 -3.54%
CCOC(=O)n1c(=O)oc2cc(S(=O)(=O)N3CCOCC3)ccc21 9.96%
COc1ccc(Cc2nnc(SCC(=O)NCc3ccco3)o2)cc1 3.47%
COc1cc(-c2nnc(-c3cccs3)o2)cc(OC)c1OC 2.65%
COc1ccc(-c2nnc(-c3cccs3)o2)cc1OC 25.2%
Cc1ccc(C(=O)N[C@H](C(=O)OCC(=O)c2ccc[nH]2)C(C)C)cc1 -7.75%
O=C1C(=Cc2ccco2)C(=O)c2ccccc21 -3.58%
O=C1NC(=S)NC1=Cc1ccccc1O -3.79%
O=C1NC(=S)NC1=Cc1ccc(O)cc1 4.35%
Cc1ccc2c(c1)/C(=C/c1ccco1)C(=O)N2 6.3%
Cc1ccc(/C(O)=C2/C(=O)C(=O)N(c3ccccn3)C2c2cccc([N+](=O)[O-])c2)cc1 (centres undefined) 1.22%
O=C(Nn1cnnc1)c1ccc(Cl)c([N+](=O)[O-])c1 -7.17%
CCN(CC)C(=O)[C@H]1C[C@H](CC(=O)NCc2ccco2)C(=O)N2CCc3c([nH]c4cc(-c5ccco5)ccc34)[C@]12C -1.87%
O=C(O)CCCNC(=O)c1cncc(Br)c1 -4.15%
COc1cc(-c2nnc3n2CCCCC3)cc(OC)c1OC -1.21%
Cc1ccc(NC(=O)C(NC2CCCC2)c2ccccc2)cc1Cl (centres undefined) 21.3%
C=CCN1C(=O)S/C(=C/c2ccc(Sc3nc4ccccc4[nH]3)o2)C1=O -2.89%
N#C/C(=C/c1ccc(Sc2nc3ccccc3[nH]2)o1)c1cccc(F)c1 25.4%
O=C1NN(c2ccccc2)C(=O)/C1=C/c1ccc(Sc2ccc(Cl)cc2)o1 -5.35%
N#C/C(=C\c1ccc(Sc2nc3ccccc3[nH]2)o1)c1ccccc1 4.57%
CC(C)N=C1NN=C(c2cccs2)C(CC(=O)O)S1 (centres undefined) 1.51%
CCOc1ncccc1C(=O)OCC(=O)Nc1c(C)cc(C)cc1C 2.59%
Nc1c(C(=O)Nc2ccccc2)sc2nc3c(c(-c4ccco4)c12)CCCC3 -0.46%
Nc1c(C(=O)Nc2ccccc2)sc2nc3c(c(-c4ccco4)c12)CCC3 13.2%
COc1cc(/C=C2\CCC/C(=C\c3ccc(O)c(OC)c3)C2=O)ccc1O 3.35%
COc1cc(/C=C2\CC/C(=C\c3cc(OC)c(OC)c(OC)c3)C2=O)cc(OC)c1OC 2.04%
COc1cc(/C=C2/CC/C(=C/c3ccc(O)c(OC)c3)C2=O)ccc1O 32.3%
COc1ccc(/C=C2\CC/C(=C\c3ccc(OC)c(OC)c3)C2=O)cc1OC -3.91%
Cc1cc(C)cc(OCc2ccc(C(=O)O)o2)c1 9.08%
FC(F)(F)c1ccc(N=Cc2sc(N3CCOCC3)nc2-c2ccccc2)cc1 12.3%
COc1ccc(NC(=O)CN(C)C(=O)c2sc3ccccc3c2Cl)cc1 1.23%
CS(=O)(=O)N(Cc1ccccc1)c1ccc(C(=O)NCc2ccccc2)cc1 25%
C/C(=N\Nc1ccc(S(N)(=O)=O)cc1[N+](=O)[O-])c1ccco1 -3.09%
O=C1OC(c2ccc(Cl)cc2)=C/C1=C/c1cccnc1 1.36%
COC(=O)C1=C(C)NC(C)=C(C(=O)OC)C1c1ccc(NC(C)=O)cc1 -1.45%
O=C(Nc1ccc(Cl)c(Cl)c1)c1ccc(Cl)c(Cl)c1 22.2%
Cc1ccc(NC(=O)c2ccc(Cl)nc2)cc1 16.1%
